Assay results: PubChem BioAssay (NCATS)
Where “and” joins values, the source holds several entries; their conditions need not be identical. Equal entries are not always repeated. Records with an inconclusive call do not appear. Calls of active or inactive are those of the source. Calls come from the whole dose curve; as a rule, active = well fitted curve in the direction sought with a large enough effect; inconclusive = small, poorly fitted or top-dose-only effect, or another doubt; inactive = no such curve, though single readings can be large; an effect the other way counts as inactive or inconclusive.

Key:
[1] = biological target: Cellular tumor antigen p53 (Homo sapiens) (UniProt P04637); assay: Primary qHTS for small molecule compounds that upregulate eGFP-tagged delta133p53alpha (in N-terminal) cells. (AID 2060322); settings: NCI-H358 eGFP-delta133p53alpha fluorescence, 24 h; activation: active compounds read high;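 note: series mostly up to about 56 µM; 0% = DMSO vehicle and 100% = reference activator; nearly all actives have a fitted effect of over 75% in size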
Cellular tumor antigen p53 (Homo sapiens), sequence (P04637 whole entry, looked up): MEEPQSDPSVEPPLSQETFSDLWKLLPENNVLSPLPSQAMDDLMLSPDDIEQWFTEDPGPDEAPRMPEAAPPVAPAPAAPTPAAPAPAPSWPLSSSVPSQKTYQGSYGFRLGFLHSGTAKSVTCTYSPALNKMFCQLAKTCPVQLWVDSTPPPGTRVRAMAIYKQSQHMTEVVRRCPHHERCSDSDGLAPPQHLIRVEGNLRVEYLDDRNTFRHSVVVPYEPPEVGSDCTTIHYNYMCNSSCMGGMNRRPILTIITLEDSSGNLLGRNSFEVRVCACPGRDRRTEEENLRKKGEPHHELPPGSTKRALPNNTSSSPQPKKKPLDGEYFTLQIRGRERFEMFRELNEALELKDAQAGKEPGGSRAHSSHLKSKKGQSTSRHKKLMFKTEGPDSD
How it was run: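 NCI-H358 cells pre-induced 24 h with 10 ng/ml doxycycline to express N-terminal eGFP-delta133p53alpha, then dosed 24 h at 37C without doxycycline; fixed, Hoechst-stained, GFP intensity by laser scanning cytometry, normalized to DMSO (0%) and 57.5 uM 5-azacytidine (100%).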

[2] = biological target: Aldehyde dehydrogenase, mitochondrial (Homo sapiens) (UniProt P05091); assay: qHTS for Inhibitors of the Aldehyde Dehydrogenase Family (ALDH2) Primary screen (AID 2061308);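 note: plate controls were vehicle for no effect and reference inhibitor for full effect; nearly all actives have a fitted effect of over 55% in size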
[3] = biological target: Retinaldehyde dehydrogenase 3 (Homo sapiens) (UniProt P47895); assay: qHTS for Inhibitors of the Aldehyde Dehydrogenase Family (ALDH1A3) Validation screen (AID 2061312); note: % is set by controls: 0 for no effect and ±100 for the full control effect; nearly all actives have a fitted effect of over 45% in size
[4] = biological target: Retinaldehyde dehydrogenase 3 (Homo sapiens) (UniProt P47895); assay: qHTS for Inhibitors of the Aldehyde Dehydrogenase Family (ALDH1A3) Primary screen (AID 2061315);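 note: plate controls were DMSO vehicle for no effect and reference inhibitor for full effect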

O=C(CSc1nc2c(c(=O)n1-c1ccccc1)SCC2)Nc1ccc(-c2ccccc2)cn1
inactive: activation [1] 11.5% | Potency [2] | Potency [3] | Potency [4]

CCc1ccc(-c2nc(CSCC(=O)NCCc3ccccc3)c(C)o2)cc1
inactive: activation [1] -12.9% | Potency [2] | Potency [3] | Potency [4]

CC1(C)CC(=O)N(CCCCN2CCN(c3ncccn3)CC2)C(=O)C1
inactive: activation [1] -2.86% | Potency [2] | Potency [3] | Potency [4]

Cc1nc2n(c(=O)c1CCN1CCC(c3noc4cc(F)ccc34)CC1)CCC[C@H]2O
inactive: activation [1] 9.21% and -6.21% | Potency [2] | Potency [3] | Potency [4]

CC1(C)C(=O)C(C)(C)c2cc(C(=O)Nc3ccc(C(=O)O)cc3)ccc21
inactive: activation [1] -2.39% | Potency [2] | Potency [3] | Potency [4]

O=c1[nH]c(=O)n([C@H]2CCCO2)cc1F
inactive: activation [1] -9.6% and 3.34% | Potency [2] | Potency [3] | Potency [4]

COc1ccc(C(=O)n2c(C)c(Cc3cccc(O[C@@H](C)C(=O)O)c3)c3cc(OC(F)(F)F)ccc32)cc1
inactive: activation [1] -3.82% | Potency [2] | Potency [3] | Potency [4]

O=C(Nc1cccnn1)N1CCN(c2nccc(-c3ccc(F)c(F)c3)n2)CC1
inactive: activation [1] 0.477% | Potency [2] | Potency [3] | Potency [4]

COc1cc(Br)c(S(=O)(=O)Nc2ccc(C(F)(F)F)c(O[C@@H]3CCN(C)C3)c2)cc1OC
inactive: activation [1] 12.4% | Potency [2] | Potency [3] | Potency [4]

COC(=O)C(CC1CCCC1)c1ccc(S(C)(=O)=O)cc1 (stereo not drawn)
inactive: activation [1] 0.955% | Potency [2] | Potency [3] | Potency [4]

C[C@H](Nc1cc2c(-c3ccc4c(c3)OCO4)noc2cn1)c1ccccc1
inactive: activation [1] 4.77% | Potency [2] | Potency [3] | Potency [4]

CCCCc1ccc(C(=O)Nc2cc(-c3ccc(Cl)cc3)nn2-c2ccc(Cl)cc2)cc1
inactive: activation [1] 6.68% | Potency [2] | Potency [3] | Potency [4]

CCOC(CN1CCN(CC(C)C(=O)c2ccccc2)CC1)c1ccccc1 (stereo not drawn)
inactive: activation [1] -4.18% and 4.3% | Potency [2] | Potency [3] | Potency [4]

COc1ccc(C(=O)NCc2cc(C(C)C)no2)cc1OC1CCN(C)CC1
inactive: activation [1] 4.77% | Potency [2] | Potency [3] | Potency [4]

C[C@@H]([C@@H](O)c1ccc(O)cc1)N1CCC(O)(c2ccccc2)CC1
inactive: activation [1] 5.25% | Potency [2] | Potency [3] | Potency [4]

Oc1ccccc1-c1cc(-c2ccccc2F)[nH]n1
inactive: activation [1] -12.9% | Potency [2] | Potency [3] | Potency [4]

CN(C)CCn1cc(-c2ccc(F)cc2)c(-n2cccc2)n1
inactive: activation [1] -10.5% | Potency [2] | Potency [3] | Potency [4]

CCNC(=O)c1noc(-c2cc(Cl)c(O)cc2O)c1-c1ccc(OC)cc1
inactive: activation [1] -6.68% | Potency [2] | Potency [3] | Potency [4]

COc1ccccc1N1CCN(CC(C(=O)NC(C)(C)C)c2ccccc2)CC1 (stereo not drawn)
inactive: activation [1] -12.4% | Potency [2] | Potency [3] | Potency [4]

CC(=O)O[C@]1(C(C)=O)CC[C@H]2[C@@H]3CCC4=CC(=O)CCC4=C3[C@@H](c3ccc(N(C)C)cc3)C[C@@]21C
inactive: activation [1] -13.8% | Potency [2] | Potency [3] | Potency [4]

O=C(Nc1ccccc1)Nc1ccc(-c2ccc(C(=O)C3CCCC3C(=O)O)cc2)cc1 (stereo not drawn)
inactive: activation [1] -6.21% | Potency [2] | Potency [3] | Potency [4]

CS(=O)(=O)Nc1ccc2oc3c(OC(F)F)ccc(C(=O)Nc4c(Cl)cncc4Cl)c3c2c1
inactive: activation [1] 22% | Potency [2] | Potency [3] | Potency [4]

CCOC(=O)C(CCc1ccccc1)NC1CSC(c2cccs2)CN(CC(=O)O)C1=O (stereo not drawn)
inactive: activation [1] -0.477% | Potency [2] | Potency [3] | Potency [4]

O=[N+]([O-])c1cn2c(n1)OCC(OCc1ccc(OC(F)(F)F)cc1)C2 (stereo not drawn)
inactive: activation [1] -10% | Potency [2] | Potency [3] | Potency [4]

CCCCNc1nc(N)c2[nH]c(=O)n(Cc3ccc(OCCN(C)C)nc3)c2n1
inactive: activation [1] -9.55% | Potency [2] | Potency [3] | Potency [4]

CS(=O)(=O)c1ccccc1N1CCN(c2nc3c(c(=O)[nH]2)CSCC3)CC1
inactive: activation [1] 11.5% | Potency [2] | Potency [3] | Potency [4]

Cn1nc(C(C)(C)C)cc1C(=O)NC(Cc1cccc(Cl)c1)C(=O)NCC#N (stereo not drawn)
inactive: activation [1] -4.3% | Potency [2] | Potency [3] | Potency [4]
